An excerpt weighted towards active compounds, which were near 3.3% of everything screened.
VACV mCherry inh = qHTS for Stage-Specific Inhibitors of Vaccinia Orthopoxvirus: mCherry Reporter Primary qHTS. 310,000 compounds, 0.63% hits. Potency, µM (top dose mostly 36.5 µM), hits mostly inhibitors. Vaccinia virus mCherry reporter infection, fluorescence; calls by dose curve; tested in A549 cells; also: nearly all actives have a fitted effect of over 35% in size
VACV Venus inh = qHTS for Stage-Specific Inhibitors of Vaccinia Orthopoxvirus: Venus Reporter Primary qHTS; Vaccinia virus Venus reporter expression, fluorescence; Potency, µM (doses to about 36.5 µM), most hits filed as inhibitors; 330,000 compounds, 0.46% hits; calls by dose curve; tested in A549 cells; also: nearly all actives have a fitted effect of over 30% in size
HCV inh = qHTS Assay for Inhibitors of Hepatitis C Virus (HCV) | Huh7.5.1 HCVcc-Cre infection, luciferase reporter, 44 h | Potency, µM (doses to about 41.8 µM), hits mostly inhibitors | 340,000 compounds, 3.4% hits; active = well fitted inhibition curve with a large enough effect; inconclusive = small, poorly fitted or top-dose-only effect, or another doubt; inactive = no such curve, though single readings can be large or run the other way
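Cells seeded at 1,000/well and cultured 4 h, then compounds added followed by HCVcc-Cre virus (~0.5 moi). After 44 h further culture, luciferase substrate was added, plates held 15 min at room temperature, and luminescence read for 15 sec.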
Large screens that a line does not name were inactive; ! = not confirmed by another sample.

COC(CN(C(=O)CCl)C(C(=O)NC1CCCCC1)c1ccc(Cl)cc1)OC (stereo not given)	none
O=c1[nH]nc(SCCS(=O)(=O)c2ccc(F)cc2)n1-c1ccccc1	VACV mCherry inh 1.3µM, VACV Venus inh 2.2µM
Cc1ccc(C(=O)c2ccccc2C(=O)OCC(=O)NCCc2ccc(Cl)cc2Cl)cc1	none
O=C(NCCN1C(=O)S/C(=C\c2ccc(Cl)c([N+](=O)[O-])c2)C1=O)C1=COCCO1	HCV inh 11µM
Cc1ccccc1C(=O)c1cccn1CC(=O)NCCC1=CCCCC1	none
CN1CCN(C2Cc3ccccc3Sc3ccc(Cl)cc32)CC1 (stereo not given)	VACV mCherry inh inconclusive, HCV inh inconclusive
O=C(C(=O)N1CCOCC1)c1cn(CCCOc2ccccc2)c2ccccc12	none
Cc1cc(=O)n(-c2ccccc2)n1C	VACV mCherry inh 5µM!, VACV Venus inh inconclusive
CNC(=O)c1ccc(CN(C)C(=O)/C=C/c2ccc(S(=O)(=O)N3CCCCCC3)cc2)cc1	none (no result: HCV inh)
CN(c1ccc(OCC(=O)Nc2nc(-c3ccccc3)cs2)cc1)S(=O)(=O)c1ccc(F)cc1	VACV mCherry inh inconclusive, HCV inh 10µM
COc1ccccc1OCC(=O)NNC(=O)Nc1ccccc1	none
CCC(C(=O)NCc1ccccc1Cl)n1nc(C)c2sc3ccccc3c2c1=O (stereo not given)	none (no result: HCV inh)
CCC1CCc2sc(C(=O)NCc3ccccn3)cc2C1 (stereo not given)	none
O=C(C[n+]1ccncc1)c1cccc([N+](=O)[O-])c1	none (no result: HCV inh)
COc1ccccc1Oc1nc(-c2ccccc2)cc(C)c1S(C)(=O)=O	HCV inh inconclusive (no result: VACV mCherry inh)
Cn1nc(C(F)(F)F)c(-c2cccc(C(F)(F)F)c2)c1NC(=O)CSCC(=O)O	none
CCOC(=O)c1cnc2c(ccc3ccccc32)c1N	none (no result: VACV mCherry inh, VACV Venus inh)
C[N+](C)(C)c1ccc(/C=C/c2ccnc3ccccc23)cc1	none (no result: HCV inh)
Cc1ccc(S(=O)(=O)N(C)c2ccc(C(=O)NCCc3ccccc3)cc2)cc1	none (no result: HCV inh)
O=[N+]([O-])c1ccc2nc(NN=Cc3ccc(O)cc3)sc2c1	VACV mCherry inh 3.2µM, VACV Venus inh inconclusive
COc1ccc(C2CC(c3ccccc3Cl)=NN2c2ccc(S(N)(=O)=O)cc2)cc1 (stereo not given)	VACV mCherry inh 13µM, VACV Venus inh inconclusive, HCV inh inconclusive
CCN1CCN(c2ccc(NC(=O)COc3ccccc3Cl)cc2)CC1	none
COc1ccc(-c2ccnc(-n3ncc(C(=O)NCc4cccnc4)c3C3CC3)n2)cc1F	none (no result: HCV inh)
COc1cc(C(=O)N(CCCN(C)C)c2nc3c(OC)cccc3s2)cc(OC)c1OC	none (no result: HCV inh)
COc1ccc(-c2c(C(F)(F)F)[nH]n3c(=O)cc(-c4ccccc4)nc23)cc1	none
CNC(=O)c1cccc(NC(=O)c2ccccc2OCc2ccccc2)c1	HCV inh inconclusive
O=[N+]([O-])c1ccc(N=Nc2c(Cl)cc(O)cc2Cl)cc1	VACV mCherry inh inconclusive, VACV Venus inh inconclusive, HCV inh 5µM
CCCCOc1cccc(-c2cc(C(=O)NNC(=S)NCC)c3ccccc3n2)c1	none (no result: HCV inh)
CNc1nc(-c2ccc([N+](=O)[O-])cc2)cs1	none (no result: VACV mCherry inh)
COc1cc(/C=N/NC(=O)c2ccc(Cl)cc2)ccc1OCC(=O)N1CC(C)OC(C)C1 (stereo not given)	none
Cc1cccc(CNC(=O)Cn2nc(C)n3c(cc4cc(F)ccc43)c2=O)c1	none (no result: HCV inh)
COc1ccc(C[C@H]2COC(=O)[C@@H]2Cc2ccc(OC3OC(CO)C(O)C(O)C3O)c(OC)c2)cc1OC (stereo not given in full)	HCV inh 7.1µM
Cc1cccc(NCc2ccc(O)c3ncccc23)c1C	HCV inh inconclusive
Cn1c(=O)c2c(SCC(=O)NCC3CCCO3)nc(-c3cccc(F)c3)nc2n(C)c1=O (stereo not given)	none (no result: HCV inh)
Nc1ccc(-c2nc3ccccc3s2)cn1	HCV inh 25µM
COCCNc1ccc(-c2nc(-c3ccccn3)no2)cc1[N+](=O)[O-]	none (no result: HCV inh)
Cc1sc2ncnc(SCC(=O)N3CCN(C(=O)c4ccco4)CC3)c2c1C	none
Cc1[nH]n2c(=O)cc(C(C)C)nc2c1-c1ccccc1	none
Cc1nn(Cc2c(F)c(F)c(F)c(F)c2F)c(C)c1NC(=O)c1ccc(COc2ccc(Cl)cc2Cl)o1	VACV mCherry inh inconclusive, VACV Venus inh inconclusive, HCV inh 7.1µM
COc1ccc(C2=NN(CC(=O)NCCc3ccc(OC)c(OC)c3)C(=O)CC2)cc1	none (no result: HCV inh)
Clc1ccc(Cn2ccc(-c3ccc4c(c3)OCO4)n2)cc1Cl	HCV inh 25µM (no result: VACV mCherry inh, VACV Venus inh)
CC(C)CCN(C(=O)Cc1ccc(Cl)c(Cl)c1)c1c(N)n(Cc2ccccc2)c(=O)[nH]c1=O	HCV inh 10µM
COc1ccc(OC)c(C2=Nn3c(nnc3-c3cc(OC)c(OC)c(OC)c3)SC2)c1	VACV Venus inh inconclusive (no result: HCV inh)
COC(=O)[C@]12CCCCC=C1N(Cc1ccco1)C(=O)[C@H](CC(=O)N1CCC(c3ccccc3)CC1)C2	none (no result: HCV inh)
COC(=O)c1ccc(Oc2nc(Nc3ccccc3)nc(N(C)C)n2)cc1	HCV inh 11µM (no result: VACV mCherry inh, VACV Venus inh)
CC1CCC(NC(=O)c2ccc3c(c2)N(Cc2ccccc2F)C(=O)c2ccccc2S3(=O)=O)CC1 (stereo not given)	none (no result: HCV inh)
CCOc1cc2c(cc1/C=C1/NC(=O)N(CC(=O)OC)C1=O)OCO2	HCV inh 10µM
C=CCn1c2ccccc2c(=O)c2cc(C#CC[C@@H](C)O)ccc21	VACV mCherry inh inconclusive, HCV inh 13µM
CCCn1c(=N)n(CC(O)COc2ccc(C)cc2)c2ccccc21 (stereo not given)	HCV inh inconclusive
COc1cc(NC(=O)C(=O)NCCN2CCNCC2)c(OC)cc1Cl	none
CCn1c2c(c(=O)n3ncc(C(=O)Nc4ccc(C(=O)OC)cc4)c13)CN(Cc1ccc(OC)cc1)CC2	none (no result: HCV inh)
Cc1ccc(N(CC(=O)NC2CCCCC2)C(=O)CCCC(=O)Nc2ccccn2)cc1	none
COc1ccc(N2CCN(CCNS(=O)(=O)c3ccc(C)cc3)CC2)cc1	none
O=C(NCc1ccccc1)c1ccc(Cl)c(S(=O)(=O)N2CCCC2)c1	none (no result: VACV mCherry inh, VACV Venus inh)
CC1CN=C(Nc2cccc3ccccc23)S1 (stereo not given)	none (no result: VACV mCherry inh)
CC(C)Oc1ccc(C(=O)NCC2Cc3cc(F)cc(-c4cnccn4)c3O2)cc1 (stereo not given)	none (no result: HCV inh)
COc1ccccc1-n1cc(C(=O)NCCN2Cc3ccccc3OC(c3ccsc3)C2)cn1 (stereo not given)	none (no result: HCV inh)
COC(=O)c1ccccc1NC1=C/C(=N\S(=O)(=O)c2cccs2)c2ccccc2C1=O	VACV mCherry inh inconclusive, VACV Venus inh inconclusive, HCV inh 8.91µM
O=C(Cc1ccc(-c2ccccc2)cc1)NCCS(=O)(=O)N1CCN(c2ccc(F)cc2)CC1	none (no result: HCV inh)
Cc1c(C(=O)N2CCCC2)oc2c1-c1nn(CC(=O)NCc3ccccc3Br)cc1CC2	none (no result: HCV inh)
c1ccc(-c2csc(Nc3cccnc3)n2)nc1	HCV inh 10µM (no result: VACV mCherry inh, VACV Venus inh)
C=CCC1(CC=C)CCCN1C(=O)c1cc(COc2cccc(OC)c2)on1	HCV inh 14µM (no result: VACV mCherry inh, VACV Venus inh)
COc1cccc(-c2nnc3n2N=C(C(C)(C)C)CS3)c1	HCV inh 11.2µM (no result: VACV mCherry inh, VACV Venus inh)
